# For some assays here: Measured potencies and affinities stand elsewhere.
# How the values were obtained:
# Parameters in all cases: scale not given: direction of the effect not stated beside the values
# [1] = target: Protein translocase subunit SecA (Escherichia coli (strain K12)) (UniProt P10408); assay: Assay to Identify E. coli SecA ATPase Inhibitors; type: functional; conditions: 30 µM
# [2] = target: T1, Ubiquitin-activating enzyme e1, putative (Leishmania donovani (strain BPK282A1)) (UniProt E9BSI1); assay: Leishmania donovani Ubiquitin Activating Enzyme (LdE1); type: functional; conditions: 30 µM
# T1 sequence (whole entry): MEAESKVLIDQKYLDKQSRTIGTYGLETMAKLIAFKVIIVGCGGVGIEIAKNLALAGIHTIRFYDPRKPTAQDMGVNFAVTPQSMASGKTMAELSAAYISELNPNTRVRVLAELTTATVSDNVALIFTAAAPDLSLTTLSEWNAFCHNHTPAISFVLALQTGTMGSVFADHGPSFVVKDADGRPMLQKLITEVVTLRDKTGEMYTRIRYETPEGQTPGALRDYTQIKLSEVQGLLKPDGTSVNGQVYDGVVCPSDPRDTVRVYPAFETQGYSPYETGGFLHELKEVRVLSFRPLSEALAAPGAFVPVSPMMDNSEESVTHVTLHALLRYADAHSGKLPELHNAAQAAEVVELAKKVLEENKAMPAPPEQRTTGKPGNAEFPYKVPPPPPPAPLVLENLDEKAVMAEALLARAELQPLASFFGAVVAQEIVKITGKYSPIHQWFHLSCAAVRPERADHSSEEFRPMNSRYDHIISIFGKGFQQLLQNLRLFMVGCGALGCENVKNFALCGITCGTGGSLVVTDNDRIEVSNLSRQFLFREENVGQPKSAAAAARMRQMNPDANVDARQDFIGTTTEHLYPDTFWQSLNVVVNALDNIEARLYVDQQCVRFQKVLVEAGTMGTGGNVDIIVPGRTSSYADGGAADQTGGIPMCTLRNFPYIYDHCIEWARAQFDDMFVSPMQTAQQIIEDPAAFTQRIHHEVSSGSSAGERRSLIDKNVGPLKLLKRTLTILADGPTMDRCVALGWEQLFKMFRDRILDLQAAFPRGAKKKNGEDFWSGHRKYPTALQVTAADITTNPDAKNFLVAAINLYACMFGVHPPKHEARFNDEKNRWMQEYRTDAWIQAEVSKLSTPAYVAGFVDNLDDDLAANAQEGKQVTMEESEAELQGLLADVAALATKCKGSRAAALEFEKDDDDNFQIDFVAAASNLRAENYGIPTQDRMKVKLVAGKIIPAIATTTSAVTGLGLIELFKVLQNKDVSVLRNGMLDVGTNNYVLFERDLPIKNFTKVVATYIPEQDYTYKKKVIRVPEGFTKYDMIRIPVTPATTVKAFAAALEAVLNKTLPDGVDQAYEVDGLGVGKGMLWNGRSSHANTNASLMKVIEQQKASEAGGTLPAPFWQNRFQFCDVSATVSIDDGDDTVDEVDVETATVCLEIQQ
# [3] = target: AMP-activated protein kinase, AMPK (Homo sapiens) (UniProt P54646+O43741+P54619+Q9UGJ0+Q9Y478+Q13131+Q9UGI9); assay: AMP-dependent Kinase enzyme assay. An in vitro enzyme assay that detects ADP turnover that is directly proportional to AMPK activity. This uses naive AMPK that is activated during the assay with MK-8722; type: functional; conditions: 30 µM
# [4] = target: Sialic acid-binding Ig-like lectin 9 (Homo sapiens) (UniProt Q9Y336); assay: Hs-Siglec9 ALPHAscreen SOP 20170721; conditions: 10 µM
# Chain of Sialic acid-binding Ig-like lectin 9 (Homo sapiens) (Q9Y336 whole entry): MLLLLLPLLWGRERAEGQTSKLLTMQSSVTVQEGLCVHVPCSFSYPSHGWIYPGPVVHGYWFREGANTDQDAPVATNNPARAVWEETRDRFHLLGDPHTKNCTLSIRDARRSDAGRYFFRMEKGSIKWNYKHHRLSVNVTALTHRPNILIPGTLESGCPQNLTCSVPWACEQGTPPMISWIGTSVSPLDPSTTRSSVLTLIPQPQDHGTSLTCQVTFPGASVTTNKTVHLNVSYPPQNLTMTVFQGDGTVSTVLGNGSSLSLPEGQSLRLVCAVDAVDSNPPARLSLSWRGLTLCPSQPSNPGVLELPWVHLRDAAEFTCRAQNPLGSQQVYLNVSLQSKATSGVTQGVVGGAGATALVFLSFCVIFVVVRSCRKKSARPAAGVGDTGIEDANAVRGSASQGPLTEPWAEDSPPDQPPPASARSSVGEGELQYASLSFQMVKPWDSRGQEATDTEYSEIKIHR
# Trypanosoma cruzi = assay: Trypanosoma cruzi phosphomannomutase and mannose-1-phosphate guanylyltransferase assay; type: functional; conditions: 10 µM
# [5] = target: T2, Arginase-2, mitochondrial (Homo sapiens) (UniProt P78540); assay: in vitro enzyme assay to detect the production of urea directly proportional to the activity of Arginase II; type: functional; conditions: 33.3 µM; note: in the data most compounds retested in dose-response had high values
# T2 sequence (whole entry): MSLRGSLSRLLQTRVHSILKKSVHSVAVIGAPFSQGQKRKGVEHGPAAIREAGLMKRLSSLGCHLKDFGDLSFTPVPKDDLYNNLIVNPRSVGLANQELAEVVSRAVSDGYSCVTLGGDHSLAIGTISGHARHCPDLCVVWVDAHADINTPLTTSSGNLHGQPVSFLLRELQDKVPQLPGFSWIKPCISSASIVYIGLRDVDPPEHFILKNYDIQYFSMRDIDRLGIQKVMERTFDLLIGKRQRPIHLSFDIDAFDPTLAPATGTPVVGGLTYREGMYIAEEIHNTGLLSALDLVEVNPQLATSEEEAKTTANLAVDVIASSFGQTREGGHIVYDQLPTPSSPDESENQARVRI
# [6] = target: T3, Proteasome subunit beta (Trypanosoma cruzi) (UniProt O96673); assay: Trypanosoma cruzi proteasome chymotrypsin-like activity (TcProtChymo) assay.; note: in the data most compounds retested in dose-response had high values; type: functional; conditions: 9.37 µM
# T3 sequence (whole entry): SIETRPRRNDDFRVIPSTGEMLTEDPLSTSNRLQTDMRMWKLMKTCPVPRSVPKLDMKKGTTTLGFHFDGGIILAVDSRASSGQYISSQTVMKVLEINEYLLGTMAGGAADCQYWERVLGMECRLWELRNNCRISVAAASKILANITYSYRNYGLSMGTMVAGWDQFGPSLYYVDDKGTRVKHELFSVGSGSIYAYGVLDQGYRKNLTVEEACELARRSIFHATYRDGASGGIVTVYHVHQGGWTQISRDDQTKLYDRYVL
# Homo sapiens = species on record: Homo sapiens; assay: To identify inhibition of the IFN signalling (Jak-Stat) pathway via expression of an eGFP reporter gene under the control of an IFN-stimulated response element (ISRE) containing MxA promoter.; type: functional; conditions: 30 µM
# [7] = target: T4, Tyrosyl-tRNA synthetase, putative (Trypanosoma cruzi (strain CL Brener)) (UniProt Q4DSP6); assay: Trypanosoma cruzi tyrosyl tRNA synthetase (TcYRS) _High Tyrosine SOP; type: functional; conditions: 30 µM; note: in the data most compounds retested in dose-response had high values
# T4 sequence (whole entry): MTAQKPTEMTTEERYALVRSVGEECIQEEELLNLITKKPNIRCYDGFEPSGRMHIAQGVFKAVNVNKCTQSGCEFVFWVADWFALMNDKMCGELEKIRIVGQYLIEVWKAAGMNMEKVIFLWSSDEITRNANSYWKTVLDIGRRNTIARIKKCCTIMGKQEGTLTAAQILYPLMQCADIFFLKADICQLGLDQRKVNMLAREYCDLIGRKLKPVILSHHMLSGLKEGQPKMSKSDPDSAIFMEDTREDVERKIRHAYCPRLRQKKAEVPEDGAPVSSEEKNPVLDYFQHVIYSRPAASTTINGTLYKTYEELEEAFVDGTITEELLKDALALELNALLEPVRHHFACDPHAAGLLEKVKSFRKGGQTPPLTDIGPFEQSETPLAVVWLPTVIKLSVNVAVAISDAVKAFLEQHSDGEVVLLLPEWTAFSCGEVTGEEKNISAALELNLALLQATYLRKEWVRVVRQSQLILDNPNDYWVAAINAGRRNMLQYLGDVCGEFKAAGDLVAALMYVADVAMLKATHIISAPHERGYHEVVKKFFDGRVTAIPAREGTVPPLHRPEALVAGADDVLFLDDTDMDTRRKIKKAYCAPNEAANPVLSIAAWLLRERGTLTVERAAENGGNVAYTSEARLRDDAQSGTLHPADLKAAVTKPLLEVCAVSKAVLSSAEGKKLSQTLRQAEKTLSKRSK
# [8] = target: T4, Tyrosyl-tRNA synthetase, putative (Trypanosoma cruzi (strain CL Brener)); assay: Trypanosoma cruzi tyrosyl tRNA synthetase (TcYRS) SOP; type: functional; conditions: 30 µM
# [9] = target: Chromo domain-containing protein 1 (Saccharomyces cerevisiae (strain ATCC 204508 / S288c) (Baker's yeast)) (UniProt P32657); assay: ScCHD-1 Enzyme Inhibition Assay; type: functional; conditions: 30 µM; note: in the data most compounds retested in dose-response had high values
# Chain of Chromo domain-containing protein 1 (Saccharomyces cerevisiae (strain ATCC 204508 / S288c) (Baker's yeast)) (P32657 whole entry, the tested form may be a part): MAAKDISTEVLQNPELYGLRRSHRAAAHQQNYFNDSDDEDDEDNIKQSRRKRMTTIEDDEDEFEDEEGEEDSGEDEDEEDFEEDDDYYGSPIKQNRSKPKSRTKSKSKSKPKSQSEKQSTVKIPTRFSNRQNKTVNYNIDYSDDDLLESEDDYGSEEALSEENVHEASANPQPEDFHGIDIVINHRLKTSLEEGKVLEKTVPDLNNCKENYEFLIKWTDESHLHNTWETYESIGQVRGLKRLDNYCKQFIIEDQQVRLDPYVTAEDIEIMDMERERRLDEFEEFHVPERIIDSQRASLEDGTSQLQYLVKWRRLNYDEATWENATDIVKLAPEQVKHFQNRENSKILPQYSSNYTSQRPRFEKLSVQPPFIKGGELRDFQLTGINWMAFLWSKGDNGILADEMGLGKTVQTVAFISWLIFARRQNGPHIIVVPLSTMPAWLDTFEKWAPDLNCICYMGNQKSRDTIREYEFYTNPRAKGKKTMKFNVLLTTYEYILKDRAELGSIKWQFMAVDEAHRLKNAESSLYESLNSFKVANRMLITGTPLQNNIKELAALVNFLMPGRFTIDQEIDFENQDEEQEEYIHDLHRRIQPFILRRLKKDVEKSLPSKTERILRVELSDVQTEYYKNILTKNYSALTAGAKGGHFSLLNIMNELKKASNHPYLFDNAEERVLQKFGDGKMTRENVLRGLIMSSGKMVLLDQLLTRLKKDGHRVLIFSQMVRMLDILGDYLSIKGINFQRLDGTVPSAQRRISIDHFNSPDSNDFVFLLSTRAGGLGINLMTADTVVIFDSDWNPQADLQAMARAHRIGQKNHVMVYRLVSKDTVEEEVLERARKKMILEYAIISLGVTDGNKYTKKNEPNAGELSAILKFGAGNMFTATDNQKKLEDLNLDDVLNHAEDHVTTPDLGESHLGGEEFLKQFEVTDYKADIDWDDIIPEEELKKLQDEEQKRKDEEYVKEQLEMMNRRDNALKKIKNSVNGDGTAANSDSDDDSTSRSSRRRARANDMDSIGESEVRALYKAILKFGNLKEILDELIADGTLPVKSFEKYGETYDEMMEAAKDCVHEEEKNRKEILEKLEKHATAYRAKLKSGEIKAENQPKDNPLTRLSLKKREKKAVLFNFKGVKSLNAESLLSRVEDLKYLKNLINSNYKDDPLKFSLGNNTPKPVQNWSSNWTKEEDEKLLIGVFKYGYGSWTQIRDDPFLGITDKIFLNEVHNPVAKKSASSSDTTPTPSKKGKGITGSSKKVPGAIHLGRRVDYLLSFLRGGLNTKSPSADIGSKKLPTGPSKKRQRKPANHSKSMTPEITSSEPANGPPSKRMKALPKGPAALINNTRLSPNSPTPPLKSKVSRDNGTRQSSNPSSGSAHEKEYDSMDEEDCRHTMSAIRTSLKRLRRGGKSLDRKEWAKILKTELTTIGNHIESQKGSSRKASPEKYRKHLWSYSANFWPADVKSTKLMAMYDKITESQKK
# Chain of Protein translocase subunit SecA (Escherichia coli (strain K12)) (P10408 whole entry): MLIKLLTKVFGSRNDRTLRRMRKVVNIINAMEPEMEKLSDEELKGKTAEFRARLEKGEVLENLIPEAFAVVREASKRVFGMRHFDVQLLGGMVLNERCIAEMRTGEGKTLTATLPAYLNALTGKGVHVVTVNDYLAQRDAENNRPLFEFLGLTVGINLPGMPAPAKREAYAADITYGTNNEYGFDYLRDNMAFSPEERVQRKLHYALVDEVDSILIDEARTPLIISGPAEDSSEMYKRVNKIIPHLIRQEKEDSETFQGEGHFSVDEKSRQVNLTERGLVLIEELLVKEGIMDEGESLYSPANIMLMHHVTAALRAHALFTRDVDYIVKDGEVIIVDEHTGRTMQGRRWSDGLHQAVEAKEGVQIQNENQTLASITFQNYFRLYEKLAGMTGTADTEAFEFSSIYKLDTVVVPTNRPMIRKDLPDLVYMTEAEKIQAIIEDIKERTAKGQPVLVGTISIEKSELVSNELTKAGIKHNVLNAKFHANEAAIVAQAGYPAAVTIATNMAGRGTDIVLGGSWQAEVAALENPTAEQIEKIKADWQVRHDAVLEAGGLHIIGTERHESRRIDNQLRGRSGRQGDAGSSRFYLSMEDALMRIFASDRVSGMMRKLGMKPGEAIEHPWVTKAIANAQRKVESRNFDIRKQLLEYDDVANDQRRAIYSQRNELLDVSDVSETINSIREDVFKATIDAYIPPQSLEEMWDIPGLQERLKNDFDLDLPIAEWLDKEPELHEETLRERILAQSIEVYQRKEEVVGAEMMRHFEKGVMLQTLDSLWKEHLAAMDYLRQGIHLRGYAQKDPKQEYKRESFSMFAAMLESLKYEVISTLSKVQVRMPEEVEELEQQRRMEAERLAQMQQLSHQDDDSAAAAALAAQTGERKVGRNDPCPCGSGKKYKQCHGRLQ
SMILES,Percent Effect [1] [%],Percent Effect [2] [%],Percent Effect [3] [%],Percent Effect [4] [%],Percent Effect (Trypanosoma cruzi) [%],Percent Effect [5] [%],Percent Effect [6] [%],Percent Effect (Homo sapiens) [%],Percent Effect [7] [%],Percent Effect [8] [%],Percent Effect [9] [%]
CCc1nc(CN2CCCN(C(=O)c3cnc[nH]3)CC2)cs1,-0.253,-2.7,2.03,4.57,2.14,-1.66,12.9,2.83,3.96,1.22,4.62
COc1c(CNCc2cccc(Cn3ccnc3)c2)c(C)nn1C,-5.63,21.6,-15,13.9,5.38,-11.2,10.3,37.8,4.43,18.5,-10
O=C(c1ccnnc1)N1C[C@H]2CCC[C@@]2(COCC2CCOCC2)C1,-1.23,-16.2,2.91,1.16,7.72,-2.87,9.04,-6.27,-1.08,5.13,0.739
O=C(NCCN1CCC(c2cccs2)CC1)c1ccccc1C(F)(F)F,-3.22,8.22,0.699,8.89,5.09,17.7,17.2,3.57,5.38,12.5,-4.65
CSc1ncccc1C(=O)N1CCC(c2nc3c(C)cccc3[nH]2)CC1,-5.33,20.8,6.84,10.4,3.83,-5.52,16.1,3.12,7.53,13.6,-10.4
Cc1cnn(CC2CN(Cc3nc(N)c4ccccc4n3)CCO2)c1 (configuration not stated),-2.67,13,-1.66,-10,-5.78,-1.47,19.3,10.5,4.76,11.8,-20.4
CN(Cc1nccn1CC(F)(F)F)C(=O)c1ccc(F)c(F)c1,-4.78,5.26,7.84,5.27,-1.46,0,10.4,4.07,4.25,13,26.9
CN(C)CCN(Cc1cccc(C(F)(F)F)c1)C(=O)c1cc[nH]n1,1.05,-4.17,-0.743,-0.91,-4.57,2.65,5.61,6.86,-3.16,-10.3,-3.17
O=C(c1cc(COc2ccc3c(c2)OCO3)[nH]n1)N1CC=CC1CO (configuration not stated),-3.88,-2.74,9.97,22.3,-5.36,0.399,15.3,9.04,3.12,-8.64,0.567
CC(NC(=O)NCCOc1ccc(F)c(F)c1)c1nncn1C (configuration not stated),-3.44,5.2,2.42,5.57,7.15,2.74,12.5,16.9,4.76,9.41,-12.3
CCC(C)(NCC(=O)Nc1nc(C)cs1)c1nc(C)cs1 (configuration not stated),0.0522,10.8,-10.8,-1.43,-3.62,-2.73,7.47,21,7.53,13.6,-3.58
COCC(C)(O)CNC(=O)COc1ccccc1OC (configuration not stated),-1.78,2.74,6.7,-4.63,-4.31,2.27,8.52,1.8,5.38,7.5,-3.71
CCc1nc(CN2CCCC(NCc3nnc(C4CC4)o3)C2)no1 (configuration not stated),-2.45,18.2,3.2,-12.1,1.67,-0.632,10.4,-0.806,11.4,25.9,-21.2
CCCC(NC(=O)c1cc(C)ccc1C)c1nnn[nH]1 (configuration not stated),-4.53,13.3,-5.34,20.1,7.89,20.8,11.7,12.3,6.01,13.6,-1.49
CSc1ccsc1C(=O)N1CCN(CC(C)(C)O)CC1,-4.54,8.86,0.454,1.08,1.13,-4.95,4.29,3.01,4.17,-25.3,-14.7
COc1ccc(CN2CCCC2Cn2nc(C)nc2C)cc1F (configuration not stated),-3.83,6.33,4.88,0.831,-0.718,2.8,8.58,3.7,5.21,7.59,-16.6
Cc1cnn(C2CCCN(C(=O)c3ccn(C)c(=O)c3)C2)c1 (configuration not stated),-0.722,7.79,-5.73,-4,1.08,5.68,-3.15,20.6,3.81,11.8,-14.6
CNC(=O)CSc1cnn(CC(=O)Nc2cccc(Cl)c2C)c(=O)c1Cl,-2.17,5.48,-0.626,4.21,-4.31,2.73,17.6,9.06,4.3,12.5,1.71
CSc1ccc(C(CNC(=O)C2CC2)N2CCc3sccc3C2)cc1 (configuration not stated),-3.4,5.26,1.69,-0.599,0.876,-2.37,16,9.34,8.51,15.6,4.76
O=C(N1CCOCC1)[C@@]12CCO[C@@H]1CCN(Cc1ccccc1F)C2,-0.952,-4,-2.07,6.8,-6.88,29.8,12.2,0.338,1.06,-2.56,-3.56
CC(C)(C)NC(=O)CN1CCN(C(=O)Nc2ccc(F)cc2F)CC1,-2.23,5.48,8.1,-2.38,-8.73,-0.399,6.76,10.3,3.12,6.17,-2.48
CCC(C(=O)NC)N(c1cccc(C)c1)S(C)(=O)=O (configuration not stated),-4.2,16,-4.91,18.5,6.72,41.7,4.71,9.46,4.92,13.6,-3.23
